In all, about 140,000 compounds went through this assay and about 550 (0.39%) were called active. Rule as the data show it: active = inhibition above about 27%; inactive = the rest. The list comes from a sample in which actives are over-represented; it also holds similar structures and randomly drawn compounds.

Sequence of Galanin receptor type 2 (Homo sapiens) (O43603 whole entry, looked up): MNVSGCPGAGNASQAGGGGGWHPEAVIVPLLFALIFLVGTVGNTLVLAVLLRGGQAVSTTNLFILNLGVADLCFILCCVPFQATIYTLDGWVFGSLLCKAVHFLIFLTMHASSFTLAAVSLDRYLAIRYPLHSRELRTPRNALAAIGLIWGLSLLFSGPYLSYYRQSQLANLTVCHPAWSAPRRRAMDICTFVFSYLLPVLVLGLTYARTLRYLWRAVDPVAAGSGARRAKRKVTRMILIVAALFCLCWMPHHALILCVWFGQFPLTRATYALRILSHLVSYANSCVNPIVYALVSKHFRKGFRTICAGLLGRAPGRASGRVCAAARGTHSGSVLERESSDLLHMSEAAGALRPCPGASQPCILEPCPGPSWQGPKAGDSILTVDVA

The test concerns the target Galanin receptor type 2 (Homo sapiens) (UniProt O43603). The test is described as follows: GALR2 antagonists in receptor-expressing cells, primary screen (AID 828).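 Also: cells stimulated with galanin 1-16 at roughly its EC80; 0% = agonist challenge control and 100% = basal control without agonist.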 The note with it: antagonist mode, at 4 µM, hits give high values.
As for `COc1ccc(-c2cc(C(=O)NC(Cc3c[nH]c4ccccc34)C(=O)O)c(C)o2)cc1OC` (centres undefined), the inhibition was 2.65% (inactive).
As to `COc1ccc(NS(=O)(=O)c2ccc(NC(=O)c3ccc(N(C)S(C)(=O)=O)cc3)cc2)cc1`, the inhibition was 3.65% (inactive).
To `O=C(Nc1ccc2c(c1)OCO2)c1ccc(N2C(=O)c3ccccc3C2=O)cc1` belongs -3% (inactive); to `O=C(CC1SC(=Nc2ccccc2)N(Cc2ccccn2)C1=O)Nc1cccc(Cl)c1` (centres undefined), -2.96% (inactive); to `N#Cc1cccc(NC(=O)COC(=O)c2ccccc2C(=O)c2ccc(Cl)c([N+](=O)[O-])c2)c1`, 68.1% (active).
To `CC(=O)c1c(C)[nH]c(C(=O)NCc2ccc(C)cc2)c1C` belongs -10.3% (inactive).
To `COC(=O)Cc1ccc(N(Cc2ccccc2F)S(=O)(=O)c2ccc(Br)cc2)cc1` belongs -3.96% (inactive); to `O=C(/C=C/c1ccccc1)Nc1nnc(SCC(=O)c2ccc3ccccc3c2)s1`, -9.23% (inactive); to `COc1ccc(/C=C/C(=O)Nc2ccc(C34CC5CC(CC(O)(C5)C3)C4)cc2)cc1OC`, 27.3% (active).
In the case of `O=C1Nc2ccccc2C12Nc1ccccc1S2` (centres undefined), the inhibition is 6.08% (inactive).
To `O=C(CC1NCCNC1=O)Nc1cc(Cl)cc(Cl)c1` (centres undefined) belongs -4.41% (inactive).
The value for `Cc1ccc(NC(=O)NC(=O)N(C2CCCCC2)S(=O)(=O)c2ccccc2)cc1` was 1.91% (inactive); that for `CN(c1ccccc1)S(=O)(=O)c1cccc(NC(=O)Cc2c(F)cccc2Cl)c1` was 6.13% (inactive); that for `Cc1ccc(NC(=S)NC(=O)/C=C/c2ccc(Cl)cc2)cc1` was -8.1% (inactive).
For `CCOc1ccc(NC(=O)Nc2cc(C)ccc2OC)cc1`, the inhibition was 1.77% (inactive).
The value for `CCCc1nc2c([nH]1)C(c1cccnc1)C(C#N)=C(N)O2` (centres undefined) was 1.63% (inactive); that for `COc1cc2c(cc1OC)C(=O)NCC(C)(C)O2` was 1.34% (inactive); that for `CN(C)c1ccc(-n2cccc2/C=N/n2cnnc2)cc1` was 0.57% (inactive).
The value for `FC(F)(F)c1cnc(Oc2ccccc2-c2nnc(-c3ccc(Cl)cc3)o2)c(Cl)c1` was 99.8% (active).
In the case of `Fc1ccc(N2N=C(c3cccs3)CC2c2ccco2)c(F)c1` (centres undefined), the inhibition was -13.2% (inactive).
To `COc1ccc(NC(=O)COC(=O)c2ccc(NS(=O)(=O)/C=C/c3ccccc3)cc2)cc1` belongs 9.83% (inactive); to `C=CCNC(=O)/C(=C\c1cccc([N+](=O)[O-])c1)NC(=O)c1ccccc1`, 3.63% (inactive); to `O=C(NCCc1ccccc1)C1CCC(Cn2c(=O)c3ccccc3n(Cc3cccnc3)c2=O)CC1` (centres undefined), -3.73% (inactive).
The value for `CC(C)/C=N/NC(=O)c1cc(Br)ccc1O` was 10.3% (inactive); that for `O=c1c2c(ncn1Cc1ccccc1)nc1n2CCC1` was 11.2% (inactive).
The value for `CC[C@H]1CN2CCc3cc(OC)c(OC)cc3[C@@H]2C[C@@H]1C[C@H]1NCCc2cc(OC)c(OC)cc21` was 95% (active); that for `CCCc1cc(=O)oc2c(C)c(O)c(CN3CCCCC3)cc12` was -0.41% (inactive).
For `COc1cccc(-c2ccc(C#N)c(SCC(=O)NCCc3ccc(Cl)cc3)n2)c1`, the inhibition is 6.63% (inactive).
The value for `O=C(NNC1CC(=O)N(c2cccc(Cl)c2)C1=O)c1cccnc1` (centres undefined) was -6.86% (inactive).
The value for `CCCCN(CC)C(=O)c1ccc2c(c1)OCO2` was -4.88% (inactive).
To `O=C(NNC(=S)Nc1ccc(Br)cc1Cl)c1ccco1` belongs 1.63% (inactive); to `CCN1CCCC1CNc1ncnc2c1[nH]c1ccc(F)cc12` (centres undefined), 13.1% (inactive).
In the case of `COc1ccc(NS(=O)(=O)c2ccc(NC(=S)NC(=O)/C=C/c3ccc(C)cc3)cc2)nn1`, the inhibition is 7.84% (inactive).
To `Cc1cc(C)cc(OCC(=O)Nc2nc3ccc([N+](=O)[O-])cc3s2)c1` belongs 7.65% (inactive); to `COc1ccc(OC)c(/C=C/C(=O)OCC(=O)Nc2ccc3c(c2)OCCO3)c1`, 4.33% (inactive); to `CN(c1nc2ccccc2n2c(-c3ccco3)nnc12)S(=O)(=O)c1ccccc1`, 3% (inactive).
To `Cc1cc(-c2n[nH]c(=S)n2/N=C/C(Br)=C/c2ccccc2)n[nH]1` belongs 34.7% (active); to `CCOC(=O)C1=C(C)NC(=S)NC1c1cccs1` (centres undefined), -4.54% (inactive); to `COc1ccccc1-c1nnc(NC(=O)c2cccc(N3C(=O)CCC3=O)c2)o1`, -8.68% (inactive).
The value for `S=c1[nH]nc(-c2cccnc2)n1/N=C/C(Cl)=C\c1ccccc1` was 18% (inactive).
As to `CCCCc1ccc(NC(=S)N2CCCC(CO)C2)cc1` (centres undefined), the inhibition is -8.34% (inactive).
On to `Cc1ccc(NC(=O)CSCC(=O)NC2CCCCC2)cc1`, for which the inhibition is 4.82% (inactive).
With `O=C(Oc1ccc([N+](=O)[O-])cc1)c1ccc(Cl)c(S(=O)(=O)N2CCCCC2)c1`, the inhibition was -9.96% (inactive).
The value for `COc1ccc(C(C(=O)NC2CCCCC2)N(C(=O)CCl)c2ccccc2Cl)cc1` (centres undefined) was 3.18% (inactive); that for `CSCCC(Nc1ccc(S(=O)(=O)N2CCOCC2)cc1[N+](=O)[O-])C(=O)OCC(=O)N(C(C)C)C(C)C` (centres undefined) was 0.86% (inactive).
Turning to `CC(C)(C)c1ccc(C(=O)CSc2ncn[nH]2)cc1`, the inhibition is 4.68% (inactive).
To `CCOc1ccc(S(=O)(=O)N(CC(=O)NCC(F)(F)F)Cc2ccco2)cc1` belongs -7% (inactive); to `CSc1ccccc1-c1nnc(-c2ccc(Cl)cc2)o1`, 14.1% (inactive).
As for `O=C(COC(=O)C1CC2C=CC1C2)Nc1ccccc1` (centres undefined), the inhibition is -0.08% (inactive).
For the compound `CCc1ccc(C2C(C#N)=C(N)N(N(C)C)C3=C2C(=O)CCC3)s1` (centres undefined), the inhibition is -4.14% (inactive).
To `Cc1cccc(-c2nc3ccccc3c(=O)n2NC(=O)Cc2ccc(Cl)cc2)c1` belongs -8.75% (inactive).
Consider `Cc1ccc(-c2nc3ccccc3[nH]2)cc1N`, for which the inhibition was 4.32% (inactive).
The value for `O=[N+]([O-])c1ccccc1SNc1ccccn1` was 0.95% (inactive); that for `Cc1cc(C)cc(NS(=O)(=O)c2ccc(Oc3ncc(C(F)(F)F)cc3Cl)cc2)c1` was -0.6% (inactive); that for `Cc1cc(N2CCN(Cc3ccc4c(c3)OCO4)CC2)n2ncnc2n1` was -5.12% (inactive).
The value for `Nc1nc(CC(=O)CSc2ccc(Cl)cc2)nc(Nc2ccc(F)cc2)n1` was 5.35% (inactive); that for `NS(=O)(=O)c1ccc(CCNC(=S)Nc2ccc(S(N)(=O)=O)cc2)cc1` was 5.94% (inactive); that for `CC(=O)Nc1ccc(S(=O)(=O)Nc2nc(-c3ccc(C(C)(C)C)cc3)cs2)cc1` was -2.4% (inactive).
To `Clc1ccc(-c2nnc(SCc3nc4ccccc4s3)o2)cc1` belongs 12% (inactive); to `O=C(Nc1ccccc1)c1nnsc1S(=O)(=O)c1ccc(Cl)cc1`, 42.4% (active).
In the case of `COc1ccccc1N1N=C(c2cccs2)CC1c1ccccc1` (centres undefined), the inhibition was 32.5% (active).
The value for `O=C(CN1CCc2ccccc21)NC(c1ccccc1)c1ccccc1` was -11.2% (inactive); that for `COc1ccc(/C=N/Nc2ncnc3sc4c(c23)CCCC4)cc1O` was 0.22% (inactive).
The value for `O=C(N/N=C/c1ccccn1)C12CC3CC(CC(C3)C1)C2` was -0.89% (inactive); that for `c1ccc(-c2[nH]ncc2-c2nc3ccccc3[nH]2)cc1` was 0.69% (inactive); that for `O=S(=O)(/N=C(/Nc1ccccc1)c1ccccc1)c1cccs1` was -10.3% (inactive).
For `Cc1nc2ccccc2nc(C)c1=NOCc1ccc(Cl)cc1Cl`, the inhibition is 10.4% (inactive).
For the compound `CC(=O)N/C(=C/c1ccc(OC(F)F)cc1)C(=O)O`, the inhibition is -1.23% (inactive).
The value for `COc1ccccc1OCCC(=O)OCC(=O)NCc1ccccc1` was -7.36% (inactive); that for `COc1ccc(/C=N/OCC(=O)N(Cc2ccccc2)c2ccccc2C(=O)O)cc1` was 2.54% (inactive); that for `COc1cc(C(=O)NCc2nnc(SCC(=O)Nc3nc4ccc(C)cc4s3)o2)cc(OC)c1OC` was -19.9% (inactive).
To `COc1ccc(Cl)cc1NC(=O)[C@@H]1CCCN1C(=O)c1cccs1` belongs -3.13% (inactive); to `CN1c2ccccc2-c2nc3ccccc3n2C1c1ccco1` (centres undefined), -6.2% (inactive).
`O=C(NC(Nc1nc2ccc([N+](=O)[O-])cc2s1)(C(F)(F)F)C(F)(F)F)c1ccccc1`: the inhibition was 88.7% (active).

What is called inhibition is the change of the read-out against control, counted positive when it falls.

(Values after PubChem BioAssay AID828 (The Scripps Research Institute Molecular Screening Center, 2007).)
